Here are results for ten compounds from PubChem BioAssay (NCI).

SMILES strings stand for the structures. About 79,000 compounds went through this panel and 15% of them were active in at least one assay; those are over-represented in the sample as a whole. A number with no mark means an inactive call. Activity calls are given as the source filed them. No stated cut-off is given here; in the data, active means growth inhibition above about 70%; inactive means the rest.

Assay [1] can be described thus: NCI Yeast Anticancer Drug Screen. Data for the rad50 strain (AID 155).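 Further: 0% = growth of vehicle-only cultures of the same strain.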 The note with it: S. cerevisiae rad50 strain growth inhibition, stronger effect = higher value. A digest of the protocol:
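Readout: growth inhibition relative to vehicle-treated cultures. Compound exposure was carried out in a genetically defined yeast strain deficient in DNA damage repair.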

The nature of assay [2]: NCI Yeast Anticancer Drug Screen. Data for the mec2-1 strain (AID 157). The note with it: S. cerevisiae mec2-1 strain, stronger effect = higher value. An outline of the steps:
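Strain: mec2-1 (DNA repair/cell cycle alteration). Compound exposure, then growth measured; inhibition expressed relative to vehicle.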

Assay [3] can be described thus: NCI Yeast Anticancer Drug Screen. Data for the sgs1 mgt1 strain (AID 161).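 Further: 0% = growth of cultures given vehicle only.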 The note with it: S. cerevisiae sgs1 mgt1 strain, stronger effect = higher value. A digest of the protocol:
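Genetically altered yeast, compound exposure, growth inhibition relative to vehicle.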

A short description of assay [4]: NCI Yeast Anticancer Drug Screen. Data for the cln2 rad14 strain (AID 165).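 Further: 0% = growth equal to vehicle treated cultures.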 The note with it: S. cerevisiae cln2 rad14 strain, stronger effect = higher value. A digest of the protocol: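 Compounds are applied to the cln2 rad14 yeast strain, and growth is then compared with that of vehicle-treated cultures to give inhibition.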
Assay [5] in a line: NCI Yeast Anticancer Drug Screen. Data for the bub3 strain (AID 167). The settings on record: S. cerevisiae bub3 mutant strain, stronger effect = higher value. A digest of the protocol:
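Readout: yeast growth inhibition, expressed relative to vehicle-only wells. The test organism is a mutant strain from a panel with lesions in DNA repair or checkpoint genes.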

Assay [6] is described as follows: NCI Yeast Anticancer Drug Screen. Data for the mlh1 rad18 strain (AID 175). The settings on record: S. cerevisiae mlh1 rad18 strain growth inhibition, stronger effect = higher value. A digest of the protocol: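 Read-out is yeast growth inhibition, calculated against vehicle-only controls. The compound was applied to a strain engineered with DNA damage repair alterations.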

[7] abbreviates: at 5.0 µM (retest, dose inferred, filed as 0.5).
[8] abbreviates: at 50.0 µM (retest, dose inferred, filed as 5.0).

Turning to `CC[N+]1(C)CC2CCC(CC2)C1` (stereo not given), the growth inhibition in assay [1] (setting [7]) is -2%; in assay [1] (setting [8]), -5%; in assay [1] (at 50.0 µM) it was -1.6%; in assay [2] (setting [7]) it was -3%; in assay [2] (setting [8]), -3%; in assay [2] (at 50.0 µM) it was 35%. The growth inhibition in assay [3] (setting [7]) is -4%; in assay [3] (setting [8]) it was -2%; in assay [3] (at 50.0 µM), 7.2%; in assay [4] (setting [7]) it was -4%; in assay [4] (setting [8]), -6%; in assay [4] (at 50.0 µM), 72% (active). The growth inhibition is -3% in assay [5] (setting [7]); 2% in assay [5] (setting [8]); -7.15% in assay [5] (at 50.0 µM); -4% in assay [6] (setting [7]); -3% in assay [6] (setting [8]); 7.35% in assay [6] (at 50.0 µM).
With `S=C(Nc1ccccc1)SCc1ccc(Cl)cc1`, the growth inhibition was 1% in assay [1] (setting [7]); 96% (active) in assay [1] (setting [8]); 90.6% (active) in assay [1] (at 50.0 µM); -6% in assay [2] (setting [7]); 98% (active) in assay [2] (setting [8]); 67.2% in assay [2] (at 50.0 µM). The growth inhibition in assay [3] (setting [7]) is 1%; in assay [3] (setting [8]), 96% (active); in assay [3] (at 50.0 µM), 84.7% (active); in assay [4] (setting [7]) it was -6%; in assay [4] (setting [8]), 96% (active); in assay [4] (at 50.0 µM), 38.5%. The growth inhibition is -5% in assay [5] (setting [7]); 97% (active) in assay [5] (setting [8]); 86.4% (active) in assay [5] (at 50.0 µM); -7% in assay [6] (setting [7]); 97% (active) in assay [6] (setting [8]); 85.5% (active) in assay [6] (at 50.0 µM).
As for `COc1ccc(/C=C2\CCC(CN3CCOCC3)C2=O)cc1` (stereo not given), the growth inhibition is 65% in assay [1] (setting [7]); 99% (active) in assay [1] (setting [8]); 93.5% (active) in assay [1] (at 50.0 µM); 92% (active) in assay [2] (setting [7]); 100% (active) in assay [2] (setting [8]); 93.8% (active) in assay [2] (at 50.0 µM). Also, the growth inhibition in assay [3] (setting [7]) was 55%; in assay [3] (setting [8]) it was 99% (active); in assay [3] (at 50.0 µM), 93.2% (active); in assay [4] (setting [7]), 46%; in assay [4] (setting [8]), 99% (active); in assay [4] (at 50.0 µM) it was 91.8% (active). Also, the growth inhibition is 96% (active) in assay [5] (setting [7]); 99% (active) in assay [5] (setting [8]); 92.7% (active) in assay [5] (at 50.0 µM); 89% (active) in assay [6] (setting [7]); 97% (active) in assay [6] (setting [8]); 89.7% (active) in assay [6] (at 50.0 µM).
`O=[N+]([O-])c1ccc(/C=N/O)o1`: the growth inhibition in assay [1] (setting [7]) was 20%; in assay [1] (setting [8]) it was 98% (active); in assay [1] (at 50.0 µM), 98.2% (active); in assay [2] (setting [7]), 6%; in assay [2] (setting [8]), 99% (active); in assay [2] (at 50.0 µM) it was 99.5% (active). Further, the growth inhibition in assay [3] (setting [7]) is 5%; in assay [3] (setting [8]) it was 99% (active); in assay [3] (at 50.0 µM), 99.2% (active); in assay [4] (setting [7]), 49%; in assay [4] (setting [8]) it was 98% (active); in assay [4] (at 50.0 µM) it was 89% (active). In addition, the growth inhibition in assay [5] (setting [7]) is 13%; in assay [5] (setting [8]), 99% (active); in assay [5] (at 50.0 µM), 99.6% (active); in assay [6] (setting [7]) it was 44%; in assay [6] (setting [8]), 99% (active); in assay [6] (at 50.0 µM) it was 99% (active).
With `C/C(=N\NC(=S)N(C)C)c1cccc(C)n1`, the growth inhibition in assay [1] (setting [7]) is 76% (active); in assay [1] (setting [8]), 98% (active); in assay [1] (at 50.0 µM), 99.2% (active); in assay [2] (setting [7]) it was 84% (active); in assay [2] (setting [8]), 99% (active); in assay [2] (at 50.0 µM), 99.3% (active). In addition, the growth inhibition in assay [3] (setting [7]) was 84% (active); in assay [3] (setting [8]), 99% (active); in assay [3] (at 50.0 µM), 99.2% (active); in assay [4] (setting [7]) it was 89% (active); in assay [4] (setting [8]), 99% (active); in assay [4] (at 50.0 µM), 99% (active). Besides, the growth inhibition is 70% (active) in assay [5] (setting [7]); 98% (active) in assay [5] (setting [8]); 99.3% (active) in assay [5] (at 50.0 µM); 95% (active) in assay [6] (setting [7]); 98% (active) in assay [6] (setting [8]); 99.3% (active) in assay [6] (at 50.0 µM).
For the compound `CN(Cc1cc(Cl)cc(Cl)c1)CC(C(=O)c1ccccc1)c1ccccc1` (stereo not given), the growth inhibition is 21% in assay [1] (setting [7]); 86% (active) in assay [1] (setting [8]); 81.7% (active) in assay [1] (at 50.0 µM); 13% in assay [2] (setting [7]); 90% (active) in assay [2] (setting [8]); 96.5% (active) in assay [2] (at 50.0 µM). For the same compound, the growth inhibition was 57% in assay [3] (setting [7]); 96% (active) in assay [3] (setting [8]); 93.3% (active) in assay [3] (at 50.0 µM); 3% in assay [4] (setting [7]); 85% (active) in assay [4] (setting [8]); 50.3% in assay [4] (at 50.0 µM). In addition, the growth inhibition in assay [5] (setting [7]) was 14%; in assay [5] (setting [8]), 94% (active); in assay [5] (at 50.0 µM), 41.5%; in assay [6] (setting [7]) it was 29%; in assay [6] (setting [8]), 91% (active); in assay [6] (at 50.0 µM) it was 97.3% (active).
With `CN(C)CCCc1ccc2oc3ccccc3c2c1`, the growth inhibition was 5% in assay [1] (setting [7]); 65% in assay [1] (setting [8]); 77.8% (active) in assay [1] (at 50.0 µM); 4% in assay [2] (setting [7]); 39% in assay [2] (setting [8]); 40.7% in assay [2] (at 50.0 µM). Besides, the growth inhibition in assay [3] (setting [7]) is 6%; in assay [3] (setting [8]), 54%; in assay [3] (at 50.0 µM), 48.6%; in assay [4] (setting [7]) it was 15%; in assay [4] (setting [8]), 34%; in assay [4] (at 50.0 µM), 27.1%. For the same compound, the growth inhibition is 14% in assay [5] (setting [7]); 77% (active) in assay [5] (setting [8]); 69% in assay [5] (at 50.0 µM); 7% in assay [6] (setting [7]); 42% in assay [6] (setting [8]); 48% in assay [6] (at 50.0 µM).
For the compound `CCN(CCN1C(=O)C2CCCCC2C1=O)c1ccc(N=O)c(C)c1` (stereo not given), the growth inhibition was 71% (active) in assay [1] (setting [7]); 97% (active) in assay [1] (setting [8]); 98.8% (active) in assay [1] (at 50.0 µM); 66% in assay [2] (setting [7]); 99% (active) in assay [2] (setting [8]); 98.8% (active) in assay [2] (at 50.0 µM). For the same compound, the growth inhibition in assay [3] (setting [7]) is 28%; in assay [3] (setting [8]) it was 99% (active); in assay [3] (at 50.0 µM), 97.9% (active); in assay [4] (setting [7]), 23%; in assay [4] (setting [8]), 96% (active); in assay [4] (at 50.0 µM), 88.6% (active). Also, the growth inhibition was 48% in assay [5] (setting [7]); 98% (active) in assay [5] (setting [8]); 99.1% (active) in assay [5] (at 50.0 µM); 72% (active) in assay [6] (setting [7]); 97% (active) in assay [6] (setting [8]); 97.5% (active) in assay [6] (at 50.0 µM).
Regarding `CN=c1sc2c(n1C)C(=O)c1ccccc1C2=O`, the growth inhibition in assay [1] (setting [7]) is 26%; in assay [1] (setting [8]) it was 48%; in assay [1] (at 50.0 µM) it was 82.6% (active); in assay [2] (setting [7]), 17%; in assay [2] (setting [8]) it was 40%; in assay [2] (at 50.0 µM), 75.7% (active). Further, the growth inhibition in assay [3] (setting [7]) is 31%; in assay [3] (setting [8]), 49%; in assay [3] (at 50.0 µM) it was 87.8% (active); in assay [4] (setting [7]) it was 21%; in assay [4] (setting [8]) it was 23%; in assay [4] (at 50.0 µM) it was 25.6%. Moreover, the growth inhibition is 28% in assay [5] (setting [7]); 64% in assay [5] (setting [8]); 65.9% in assay [5] (at 50.0 µM); 23% in assay [6] (setting [7]); 54% in assay [6] (setting [8]); 80.8% (active) in assay [6] (at 50.0 µM).
In the case of `CCOc1cc2c(cc1O)CC[C@@H]1[C@@H]2CC[C@]2(C)[C@@H](O)CC[C@@H]12`, the growth inhibition in assay [1] (setting [7]) is 33%; in assay [1] (setting [8]), 39%; in assay [1] (at 50.0 µM), 41%; in assay [2] (setting [7]), 13%; in assay [2] (setting [8]), 33%; in assay [2] (at 50.0 µM) it was -10.4%. In addition, the growth inhibition was 13% in assay [3] (setting [7]); 34% in assay [3] (setting [8]); 46.8% in assay [3] (at 50.0 µM); 12% in assay [4] (setting [7]); 30% in assay [4] (setting [8]); 33.4% in assay [4] (at 50.0 µM). The growth inhibition is 25% in assay [5] (setting [7]); 39% in assay [5] (setting [8]); 44.2% in assay [5] (at 50.0 µM); 27% in assay [6] (setting [7]); 42% in assay [6] (setting [8]); 40.8% in assay [6] (at 50.0 µM).
